# From PubChem
# The list is not random: actives were taken first. Their share in the collection is about 1.8%.
# MBD2 inh: inhibitors of MBD2 binding to methylated DNA, primary screen, biochemical, TR-FRET, DNA-binding domain, human | MBD2 binding to methylated oligonucleotide | inhibition, % at 4.4 µM | hit rate 0.31% among 370,000 | Methyl-CpG-binding domain protein 2 (Homo sapiens), Q9UBB5; in the data active means inhibition above about 13%
# Target sequence (Q9UBB5 whole entry, looked up, the tested form may be a part): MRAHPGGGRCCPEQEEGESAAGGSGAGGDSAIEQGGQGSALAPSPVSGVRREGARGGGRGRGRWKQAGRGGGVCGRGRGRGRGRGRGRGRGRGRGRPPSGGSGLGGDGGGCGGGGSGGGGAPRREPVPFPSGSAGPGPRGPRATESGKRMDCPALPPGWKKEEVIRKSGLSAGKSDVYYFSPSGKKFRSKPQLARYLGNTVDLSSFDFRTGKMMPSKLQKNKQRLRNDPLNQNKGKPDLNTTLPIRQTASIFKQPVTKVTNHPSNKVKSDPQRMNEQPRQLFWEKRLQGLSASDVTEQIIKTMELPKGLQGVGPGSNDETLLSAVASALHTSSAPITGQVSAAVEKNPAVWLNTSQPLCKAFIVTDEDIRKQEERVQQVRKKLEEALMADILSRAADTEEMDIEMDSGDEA
# UHRF1 MBD2 ctr: UHRF1 methylated DNA binding inhibitors, primary screen, counter-screen for MBD2 inhibitor project, biochemical, TR-FRET, human UHRF1, single concentration; UHRF1 binding to methylated oligo; hit rate 0.75% among 370,000; inhibition, % at 4.4 µM; in the data active means inhibition above about 21%;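 further: UHRF1 SRA domain binding a hemimethylated CpG hairpin DNA probe; 0% = median of test compound wells and 100% = reference inhibitor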
# Neddylation inh: inhibitors of cullin neddylation, primary screen, biochemical, TR-FRET, uHTS, NAE and Ubc12; NEDD8-conjugating enzyme Ubc12 (Homo sapiens) + NEDD8-activating enzyme E1 regulatory …; AID 651699, 2012; hit rate 0.58% among 360,000; calls only at 25 µM; in the data active means inhibition above about 36%
# UBC13 polyUb: UBC13 polyubiquitin chain formation inhibitors, primary screen, biochemical, TR-FRET, uHTS; inhibition, % at 20 µM; hit rate 0.47% among 330,000; AID 485273, 2010; Ubiquitin-conjugating enzyme E2 N (Homo sapiens), P61088; in the data active means inhibition above about 45%, passing the limit was not always enough
# Casp3 UBC13 ctr: CASP3 inhibitor validation, counterassay for project on UBE2N polyubiquitination blockers, biochemical, one dose | hit rate 4% among 1,400 | inhibition, % at 20 µM | Recombinant caspase-3, Caspase-Glo 3/7 luminescence, 60 min | shares compounds with UBC13 polyUb;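 active means mean inhibition across replicates above about 26%, limit read from the data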;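 further: plate controls were DMSO with caspase-3 for no effect and DMSO wells lacking enzyme for full effect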
# UBC13 confirm: UBC13 polyubiquitination inhibitors, single-point retest, confirmation, biochemical, TR-FRET, single concentration | shares compounds with UBC13 polyUb | inhibition, % at 10 µM | hit rate 68% among 1,400 | AID 488859, 2010; in the data active means inhibition above about 45%
# * = called active by the depositor; i = inactive; ? = inconclusive; . = no result given.
SMILES,MBD2 inh,UHRF1 MBD2 ctr,Neddylation inh,UBC13 polyUb,Casp3 UBC13 ctr,UBC13 confirm
CCN(CC)CCNC(=O)c1c(C)n(-c2ccccc2)c2cc(Br)c(OC)cc12,-4,-1,i,52*,-5,79*
O=C(CN1CCN(c2ccc([N+](=O)[O-])cc2)CC1)Nc1ccccn1,-4,-3,i,-18,.,.
Cc1ccc(S(=O)(=O)/N=C2/NC(=O)/C(=C\c3cc(Br)cc(Br)c3O)S2)cc1,.,.,i,-110,.,.
O=C(Nc1ccc(C(F)(F)F)cc1)c1csc(-c2ccncc2)n1,-1,3,i,11,.,.
COCCNC(=O)c1cc2cc3ccc(OC)cc3nc2o1,-2,-11,.,9,.,.
CC1(C)Cc2c(sc(NC(=O)C(=O)N3CCCC3)c2C(N)=O)CO1,4,1,i,86*,4,105*
CCOC(=O)N1CCN(C(=O)c2ccc3c(c2)N(Cc2ccc(F)cc2)CCS3)CC1,5,0,i,48*,0,33
COc1cc2c3c(c1)c(N=NC(N)=S)c(O)n3C(C)(C)C=C2C,1,-2,i,80*,3,84*
CC(C)(C)C1(O)CC(C(F)(F)F)=NN1C(=O)CCc1ccccc1 (centres undefined),-6,0,i,0,.,.
COc1ccccc1[C@@H]1C(c2cccc(C)c2)=NN(c2ccccc2)[C@H]1C(=O)N1CCOC1=O,2,0,i,46*,-2,46*
N#Cc1ccsc1NC(=O)C1CCN(C(=O)c2ccc(F)cc2)CC1,-4,-3,i,59*,3,41
COCCCNC(=S)N(CCO)Cc1cc2cc3c(cc2[nH]c1=O)OCCO3,-1,2,i,-2,.,.
Cc1ccccc1NC(=O)CSc1nc2ncc(Cl)cc2[nH]1,-6,-1,i,-18,.,.
CN(C)/C=C(\C=O)c1ncc(C(F)(F)F)cc1Cl,4,-1,i,-6,.,.
O=C(c1cccc(NS(=O)(=O)c2ccccc2)c1)N1CCCC1,1,-1,i,-3,.,.
CN1CCN(CC(=O)N2CCn3c4c(c5cc(C6CCCCC6)ccc53)CCCC42)CC1 (centres undefined),.,.,i,90*,1,103*
Cc1ccc(-c2noc(CCC(=O)NCCN3CCN(Cc4ccccc4)CC3)n2)cc1,-1,-1,i,8,.,.
CCCCCCCNC(=O)C1(CC2CC(c3ccc(Cl)cc3)=NO2)CCNCC1 (centres undefined),3,2,i,83*,0,80*
O=C(NCCN1CCN(c2ccccc2)CC1)c1ccc2c(c1)[nH]c(=S)n1c3ccccc3nc21,4,-4,i,47*,2,?
CCCCCCCCCCCCCCCC[n+]1ccc(C(N)=O)cc1,-1,-1,i,89*,-3,99*
COc1ccc(/C=C/C(=O)OCC(=O)c2c(N)n(C)c(=O)n(C)c2=O)c(OC)c1,-4,9,i,0,.,.
COC(=O)C1=C(C)NC2=C(C(=O)CC(C)(C)C2)C1c1ccccn1 (centres undefined),-2,0,.,10,.,.
CSc1sc(-c2nnc(SCC(=O)Nc3ccccc3)n2C)c2c1C=CCC2,2,0,i,54*,-1,?
CCn1c(=O)cc(SCC(=O)N2CCN(C3CCCCC3)CC2)c2ccccc21,3,-2,i,79*,-2,?
O=C(CSCc1ccc([N+](=O)[O-])cc1)NN=C1CCCCCC1,-2,1,i,91*,-2,105*
